Screening data as filed in PubChem BioAssay.
Sampled rows, rich in hits. Any-hit rate of the full collection: about 9.1%.
D1 allo mod: allosterically modulates the human D1 dopamine receptor. P21728. B-score at 10 µM. HEK293 D1, CRE-luciferase, dopamine EC30 potentiation; actives deviate in either direction. actives 5.9% (n = 58,000);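 active = luminescence count or its row- and column-corrected plate score outside the 99.7% band of the plate's sample wells, on either side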
M1 agonist: activates the M1 muscarinic receptor; B-score at 10 µM; CHO-M1 cells, Fluo-4 calcium fluorescence, agonist mode; hits give high values; AID 626; actives 3% (n = 64,000);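 active = fluorescence rise, raw or as B-score row- and column-corrected plate score, outside the 99.7% band of its plate's samples, either direction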
M1 antagonist: M1 muscarinic receptor (rat) antagonism | CHO-M1 cells, Fluo-4 calcium, ACh EC80 antagonist mode; hits give low values | B-score at 10 µM | actives 3.4% (n = 64,000) | AID 628;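 active = calcium fluorescence response, raw or row-and-column corrected B-score, differing from the plate sample mean either way at a set confidence level, mostly lower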
Target sequence (P08482 whole entry, looked up): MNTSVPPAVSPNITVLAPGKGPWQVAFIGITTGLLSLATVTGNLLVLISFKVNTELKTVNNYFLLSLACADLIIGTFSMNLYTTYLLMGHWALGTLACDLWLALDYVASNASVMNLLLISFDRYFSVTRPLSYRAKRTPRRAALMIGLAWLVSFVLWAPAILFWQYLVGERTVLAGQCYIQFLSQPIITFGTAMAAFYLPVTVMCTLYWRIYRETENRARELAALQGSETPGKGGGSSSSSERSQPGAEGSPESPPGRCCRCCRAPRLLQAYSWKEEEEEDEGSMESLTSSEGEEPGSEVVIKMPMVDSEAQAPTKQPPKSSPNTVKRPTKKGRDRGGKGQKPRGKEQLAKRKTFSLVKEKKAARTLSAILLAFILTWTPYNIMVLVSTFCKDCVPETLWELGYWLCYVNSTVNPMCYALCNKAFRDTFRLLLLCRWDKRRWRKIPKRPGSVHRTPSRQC
mHtt clearance: mutant huntingtin protein clearance | HeLa Exon1htt(103Q)mCFP, aggregate imaging; zero = plate's median compound well | inhibition, % at 1.5 µM | actives 0.42% (n = 47,000) | AID 853;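 active = inhibition of aggregate fluorescence above about 70%, also judged a hit by eye on the cell image, limit read from the data, passing the limit was not always enough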;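 also: cells exposed to compound for three days before fixation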
D1 mod confirm: D1 receptor (human) allosteric modulation, confirmed. shares compounds with D1 allo mod. HEK293 D1 CRE-luciferase, dopamine EC30 potentiation; hits give high values. luminescence at 10 µM. actives 88% (n = 2,200);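 active = luminescence in either of two replicates above the same-plate mean plus 3 SD of the low-dose dopamine control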
D1 no dopamine: activates D1 CRE-luciferase signal without dopamine present | AID 646 | HEK293 D1 CRE-luciferase, luminescence, no dopamine; hits give high values | shares compounds with D1 allo mod | luminescence at 10 µM | actives 0.8% (n = 1,900); in the data active = luminescence above about 3900
Isoprot counter: counter-screen for D1 modulators: isoproterenol response in HEK293 cells; actives 63% (n = 2,200); luminescence at 10 µM; shares compounds with D1 allo mod; HEK293 D1 CRE-luciferase, isoproterenol EC30 counter-screen; hits give high values;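 active = luminescence in either replicate above plate mean of wells with a partly effective reference agonist dose plus 3 SD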;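 also: isoproterenol raises cAMP through native beta-adrenoceptor Gs so signal bypasses D1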
* hit, by the source's call; / = no result shown.

SMILES	D1 allo mod	M1 agonist	M1 antagonist	mHtt clearance	D1 mod confirm	D1 no dopamine	Isoprot counter
CCCN1Cc2cccc(C(=O)NCc3cccs3)c2C1=O	18*	-0.035	-0.3	14	24472*	1580	5056*
Cc1ccc(C(=O)Nc2ccon2)cc1S(=O)(=O)N1CCCC1	/	/	/	1	/	/	/
COc1ccc(C(=O)N2CCN(c3ccccn3)CC2)cc1	/	/	/	26	/	/	/
CC(C(=O)N(C)C)N(C#N)c1nc(N(C)C)nc(N(C)C)n1 (configuration not stated)	-0.27	0.12	0.28	42	/	/	/
CCNc1sc(C(=O)c2cccs2)c(N)c1C#N	18*	0.83	0.55	-44	22348*	1796	3968*
c1ccc2c(c1)CCN(c1nc3ccccc3n3cnnc13)C2	7.9*	0.22	-0.16	/	13016*	1668	4428*
COc1ccc(-c2noc(COc3ccc4ccccc4c3Br)n2)cc1OC	3.7*	2.3	0.27	/	8636*	1540	3180
O=C(CSc1nc2ccccc2[nH]1)Nc1cc(C(F)(F)F)ccc1N1CCOCC1	4*	0	0.22	/	7804*	/	2428
O=C(CSC1=NCCS1)N1CCN(c2ccccc2)CC1	-0.51	-1.2	-1.1	/	/	/	/
c1ccc(-c2nc3nonc3nc2-c2ccccc2)cc1	6.8*	-0.33	-1.9	15	6860*	1656	3008
COc1ccc(CN2CCC(C(=O)NCCc3ccc(OC)c(OC)c3)CC2)c(OC)c1	/	/	/	-26	/	/	/
O=C(Nc1ccccc1)c1ccc2nc(-c3ccco3)c(-c3ccco3)nc2c1	-0.019	0.91	-0.11	/	/	/	/
Nc1cc(Cl)ccc1N1CCOCC1	/	-0.061	-1.3	45	/	/	/
Cc1nc2ccccc2c2oc(C(=O)NCCN3CCN(C)CC3)cc12	2.6*	-0.34	-0.69	-22	5656	1600	3144
CCOC(=O)CSc1nc2ccc(N3CCOCC3)cc2c(=O)n1Cc1ccc2c(c1)OCO2	7*	0.00031	-0.17	/	9824*	1952	4480*
Cc1nc(N2CCN(C(=O)c3ccc(Cl)cc3)CC2)c(C#N)c2c1COC(C)(C)C2	/	2.3	-0.24	/	/	/	/
OCCn1nc2c3ccccc3nc-2n(-c2ccccc2)c1=S	5.9*	-0.65	-0.88	/	7812*	1556	2832
O=C(CSc1nc(-c2ccco2)cc(C(F)(F)F)n1)Nc1ccccc1C(F)(F)F	/	/	/	16	/	/	/
CCCn1nc(NS(C)(=O)=O)c2cc3cccc(C)c3nc21	16*	-0.4	0.4	-9	16772*	1876	3468*
CCC(C)NC(=O)c1cnn2c(C)c3c(nc12)CCCC3 (configuration not stated)	7*	0.36	-0.085	-76	11440*	1904	3556*
COCCNC(=O)C(=O)N/N=C/c1ccccc1C(F)(F)F	/	/	/	36	/	/	/
CCCCOc1ccc(CC(=O)NO)cc1	33*	0.015	0.2	/	18936*	/	3532*
O=C(NCc1ccc2c(c1)OCO2)c1cccc2c1C(=O)N(C1CCCCC1)C2	6*	0.56	0.16	/	10552*	1592	4384*
COc1ccc(OCCSc2nnc(-c3ccc(OC)cc3)n2N)cc1	/	/	/	66	/	/	/
Cc1cc2ccccc2c(=O)n1CC(=O)NCC(=O)N1CCN(c2ccccc2F)CC1	3.4*	0.47	-0.15	/	7784	1604	2064
CCOC(=O)c1c(NCC2CCCO2)c2ccccc2[nH]c1=O (configuration not stated)	/	/	/	0	/	/	/
COc1ccc(CCN(C)C(=O)CSc2nccn2C)cc1OC	4.5*	-0.43	0.65	/	9340*	/	2656
c1ccc2c(c1)CCCN2c1nc2ccccc2n2cnnc12	7*	-0.93	0.085	/	9840*	1760	4860
Cc1ccc(N2CCN(c3cc(C)nc4nc(C)nn34)CC2)c(C)c1	/	0.44	0.017	/	/	/	/
COC(=O)CCCC(=O)N1CCOCCN(C(=O)CCCC(=O)OC)CCOCC1	-0.035	-0.19	0.7	13	/	/	/
